A selection: hits, their analogues and other compounds. The true share with any hit is near 12%.
L3MBTL1 block: blocks human L3MBTL1; Q9Y468; AlphaScreen L3MBTL1–H3K9me1 peptide binding; Potency, µM (titrated, usually from 57.1 µM), usual class: inhibitors; hit rate 0.66% among 230,000; also: nearly all actives have a fitted effect of over 60% in size
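First, the protein-peptide complex forms for 30 min at room temperature (L3MBTL1 50 nM, biotinylated H3K9me1 peptide 75 nM). Next, compounds are pin-transferred and incubated 30 min. Finally, AlphaScreen beads are added and read after 30 min.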
HP1b binding inh: HP1-beta chromodomain-methylated histone interaction inhibition | P83916 | AlphaScreen HP1-beta / biotin-H3K9me3 peptide binding | Potency, µM (doses to about 114 µM), hits mostly inhibitors | hit rate 0.56% among 390,000; also: nearly all actives have a fitted effect of over 70% in size
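HP1-beta protein (50 nM final) preincubated 30 min at room temperature with biotinylated H3(1-18)K9me3 peptide (50 nM) in PBS pH 7.4, 0.01% Tween-20, then compound added for 30 min. AlphaScreen streptavidin donor/nickel chelate acceptor beads (10 ug/mL final), 30 min dark, luminescence read.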
JMJD2A Tudor: blocks the human JMJD2A Tudor domain. O75164. AlphaScreen JMJD2A-Tudor / H3K4me3 peptide binding. Potency, µM (doses to about 114 µM), usual class: inhibitors. hit rate 4.4% among 390,000. AID 504339; also: nearly all actives have a fitted effect of over 50% in size
Sfp inh: Sfp phosphopantetheinyl transferase inhibition. Biochemical Sfp PPTase activity, qHTS. Potency, µM, hits mostly inhibitors. hit rate 3.5% among 310,000. AID 1490;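 also: the enzyme is Sfp with the accession as filed and its product quenches rhodamine fluorescence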
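Fluorescence-quenching assay with 15 nM Sfp, 5 uM rhodamine-CoA and 12.5 uM BHQ-2-labelled ybbR peptide in pH 7.6 Hepes/MgCl2 buffer. Enzyme was pre-incubated with compound for 15 min at room temperature. Rate was taken from the 30-min fluorescence change (525/598 nm).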
BAZ2B block: inhibitors of human BAZ2B bromodomain; AlphaScreen BAZ2B-H3K14Ac peptide displacement; Potency, µM (highest dose often 114 µM), most hits filed as inhibitors; hit rate 4.4% among 360,000; AID 504333; also: nearly all actives have a fitted effect of over 60% in size
Target sequence (Q9UIF8 whole entry, looked up): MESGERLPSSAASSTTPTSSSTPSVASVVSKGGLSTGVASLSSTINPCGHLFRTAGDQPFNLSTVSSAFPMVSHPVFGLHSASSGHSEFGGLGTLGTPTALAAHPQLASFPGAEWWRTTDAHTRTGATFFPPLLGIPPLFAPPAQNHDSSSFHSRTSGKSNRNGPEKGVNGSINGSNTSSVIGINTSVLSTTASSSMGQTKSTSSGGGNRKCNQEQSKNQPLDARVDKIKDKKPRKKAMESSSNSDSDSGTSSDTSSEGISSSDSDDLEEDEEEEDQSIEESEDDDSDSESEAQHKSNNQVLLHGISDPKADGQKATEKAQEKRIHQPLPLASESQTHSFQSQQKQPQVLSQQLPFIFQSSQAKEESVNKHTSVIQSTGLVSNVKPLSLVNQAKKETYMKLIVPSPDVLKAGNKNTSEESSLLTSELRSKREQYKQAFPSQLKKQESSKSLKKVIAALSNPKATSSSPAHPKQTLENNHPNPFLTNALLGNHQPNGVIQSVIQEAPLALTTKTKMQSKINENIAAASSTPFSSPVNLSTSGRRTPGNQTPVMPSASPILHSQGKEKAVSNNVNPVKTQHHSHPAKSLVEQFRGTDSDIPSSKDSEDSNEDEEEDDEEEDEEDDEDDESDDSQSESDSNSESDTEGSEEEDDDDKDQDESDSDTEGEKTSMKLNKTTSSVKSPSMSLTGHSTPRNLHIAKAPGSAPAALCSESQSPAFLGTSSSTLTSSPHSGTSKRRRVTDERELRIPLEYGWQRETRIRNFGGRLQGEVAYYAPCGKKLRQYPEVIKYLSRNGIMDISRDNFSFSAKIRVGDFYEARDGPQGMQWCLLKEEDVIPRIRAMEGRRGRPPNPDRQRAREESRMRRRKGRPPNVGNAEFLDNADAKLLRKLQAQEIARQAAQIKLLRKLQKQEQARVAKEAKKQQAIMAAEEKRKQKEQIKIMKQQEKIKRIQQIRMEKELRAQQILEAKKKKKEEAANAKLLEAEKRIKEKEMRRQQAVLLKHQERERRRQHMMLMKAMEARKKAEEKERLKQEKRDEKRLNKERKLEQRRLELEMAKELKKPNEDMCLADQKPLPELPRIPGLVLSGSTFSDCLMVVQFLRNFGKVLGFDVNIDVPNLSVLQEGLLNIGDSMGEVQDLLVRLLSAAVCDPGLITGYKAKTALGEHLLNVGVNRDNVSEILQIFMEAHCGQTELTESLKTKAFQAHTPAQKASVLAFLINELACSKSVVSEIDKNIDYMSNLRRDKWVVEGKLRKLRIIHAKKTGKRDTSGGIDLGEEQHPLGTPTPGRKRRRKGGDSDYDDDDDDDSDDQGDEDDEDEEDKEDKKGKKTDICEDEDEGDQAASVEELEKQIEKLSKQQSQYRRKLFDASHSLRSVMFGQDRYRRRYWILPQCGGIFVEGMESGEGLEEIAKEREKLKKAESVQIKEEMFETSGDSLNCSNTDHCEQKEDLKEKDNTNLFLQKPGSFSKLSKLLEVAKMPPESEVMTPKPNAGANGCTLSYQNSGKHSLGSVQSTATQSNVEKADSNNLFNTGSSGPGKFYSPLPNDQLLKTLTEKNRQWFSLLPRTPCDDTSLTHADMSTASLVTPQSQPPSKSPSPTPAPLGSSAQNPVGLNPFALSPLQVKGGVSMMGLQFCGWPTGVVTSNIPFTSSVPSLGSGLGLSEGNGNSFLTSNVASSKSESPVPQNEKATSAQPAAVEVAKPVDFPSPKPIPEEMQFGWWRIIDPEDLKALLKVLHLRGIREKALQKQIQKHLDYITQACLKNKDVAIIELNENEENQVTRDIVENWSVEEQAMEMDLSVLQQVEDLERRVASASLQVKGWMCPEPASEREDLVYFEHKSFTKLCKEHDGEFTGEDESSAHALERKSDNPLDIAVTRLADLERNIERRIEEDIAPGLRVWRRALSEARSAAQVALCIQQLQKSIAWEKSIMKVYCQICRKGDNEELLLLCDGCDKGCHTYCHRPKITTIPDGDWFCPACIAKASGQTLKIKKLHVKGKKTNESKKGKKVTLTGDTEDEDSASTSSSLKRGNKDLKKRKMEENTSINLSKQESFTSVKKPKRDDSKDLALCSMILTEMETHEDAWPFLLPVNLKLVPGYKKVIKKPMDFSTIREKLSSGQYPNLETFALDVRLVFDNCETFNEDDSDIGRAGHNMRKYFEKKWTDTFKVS
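BAZ2B (50 nM) with biotin-H3(5-23)K14Ac peptide (50 nM) in PBS pH 7.4, 0.01% Tween-20, preformed 30 min, then compound 30 min at room temperature; top concentration 110uM. AlphaScreen streptavidin donor/nickel chelate acceptor beads (10 ug/mL final), 20 min dark, signal read.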
G9a inh: G9a (human) methyltransferase inhibition | Q96KQ7 | G9a H3K9 monomethylation, AlphaScreen, 2 h | AID 504332 | Potency, µM (series often up to 102 µM), actives largely listed as inhibitors | hit rate 8.8% among 350,000; also: nearly all actives have a fitted effect of over 75% in size
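Methyltransferase reactions run at room temperature for 2 h (20 nM enzyme, 500 nM biotin-H3K9 peptide, 20 uM SAM) after a 15 min compound preincubation; product detected by AlphaScreen beads and anti-H3K9me1 antibody.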
Large screens that a line does not name were inactive; ! = not active in a repeat. Calls follow the shape of the dose curve; as a rule, active = well fitted curve in the direction sought with a large enough effect; inconclusive = small, poorly fitted or top-dose-only effect, or another doubt; inactive = no such curve, though single readings can be large; an effect the other way counts as inactive or inconclusive.

COc1cc(OC)cc(-c2nnc(SCC(=O)N3CCCC3)o2)c1	none
CC1=CC(=O)C(C(C)C)=C/C1=N/OC(=O)c1cccc([N+](=O)[O-])c1	Sfp inh inconclusive (no result: L3MBTL1 block)
Cc1ccc(C)c(C(=O)CSc2n[nH]c(-c3ccncc3)n2)c1	JMJD2A Tudor 89µM
COc1ccccc1C1/C(=C(\O)c2ccc3c(c2)OCCO3)C(=O)C(=O)N1Cc1cccnc1 (stereo not drawn)	JMJD2A Tudor 50µM, BAZ2B block inconclusive, G9a inh inconclusive (no result: L3MBTL1 block)
CN1CCN(c2ncc3nc(-c4ccc(Cl)cc4)c(=O)n(C)c3n2)CC1	none (no result: L3MBTL1 block, HP1b binding inh, JMJD2A Tudor, BAZ2B block)
CCOc1ccccc1CN1CCc2nc(Nc3ccc4c(c3)OCCO4)ncc2C1	HP1b binding inh inconclusive, JMJD2A Tudor 56µM, BAZ2B block 40µM, G9a inh inconclusive (no result: L3MBTL1 block, Sfp inh)
CCN(CC)c1ccc(NC(=O)CN(C)Cc2cccs2)cc1	HP1b binding inh 45µM, JMJD2A Tudor 40µM, BAZ2B block 32µM, G9a inh 8.9µM (no result: L3MBTL1 block)
Cn1cc(S(=O)(=O)c2ccccc2)c(=O)c2cc(F)c(N3CCCCCC3)cc21	none (no result: L3MBTL1 block, Sfp inh)
O=C(Nc1ccccc1NC(=O)c1ccco1)c1ccccc1	none (no result: L3MBTL1 block)
CCN1CCN(C(=O)c2ccc3c(c2)N(Cc2cccc(F)c2)C(=O)c2ccccc2S3)CC1	JMJD2A Tudor 79.4µM, G9a inh inconclusive (no result: L3MBTL1 block, Sfp inh)
Cc1cccc(S(=O)Cc2ccc(C(=O)NC3CCCCCC3)o2)c1 (stereo not drawn)	none (no result: L3MBTL1 block, Sfp inh)
Cc1c(P(=S)(c2ccccc2)c2ccccc2)[n+]2ccccc2n1CC(=O)c1ccccc1	none (no result: L3MBTL1 block, HP1b binding inh, Sfp inh, BAZ2B block, G9a inh)
COc1cc(OC)cc(-c2ncc3ccccn23)c1	HP1b binding inh inconclusive, JMJD2A Tudor 2.82µM, BAZ2B block 31.6µM, G9a inh 7.94µM
CC1CCN(S(=O)(=O)c2ccc3c(c2)N(CC(=O)Nc2ccc(F)c(Cl)c2)C(=O)CO3)CC1	none (no result: L3MBTL1 block, Sfp inh)
O=C(CSc1nc(-c2ccccc2)no1)N1CCN(c2ccccc2F)CC1	JMJD2A Tudor 20µM (no result: L3MBTL1 block, Sfp inh)
Cc1cccc(Nc2nc(-c3ccc4c(c3)OCCO4)cs2)c1	JMJD2A Tudor inconclusive, BAZ2B block 50µM, G9a inh 7.9µM (no result: L3MBTL1 block)
COc1ccc(-n2ncc(C(=O)NCc3ccc4c(c3)OCO4)c2C2CCN(C(=O)OC(C)(C)C)CC2)cc1	none (no result: L3MBTL1 block, Sfp inh)
CC1CCCC(C)N1S(=O)(=O)c1ccc(Cl)cc1 (stereo not drawn)	none
Cc1ccc(S(=O)(=O)c2nc(-c3ccccc3Cl)oc2NCCCN2CCOCC2)cc1	JMJD2A Tudor inconclusive (no result: L3MBTL1 block, G9a inh)
COc1ccc(-n2ccnc(NCc3ccc(Cl)cc3)c2=O)cc1	none (no result: L3MBTL1 block, Sfp inh)
NCCS(=O)O	G9a inh 18.9µM! (no result: L3MBTL1 block, HP1b binding inh, JMJD2A Tudor, BAZ2B block)
S=C(NCCc1ccccc1)NCc1cccc(Cl)c1	BAZ2B block inconclusive, G9a inh 8.9µM (no result: L3MBTL1 block)
CCCn1nnnc1NCc1cc(Br)ccc1OC	none
CCCCN(CC)C(=O)CCNS(=O)(=O)c1ccc2c(c1)c(=O)n(C)c(=O)n2C	none (no result: L3MBTL1 block, Sfp inh)
COc1ccc(NC(=O)CSc2nnc(-c3ccco3)c(-c3ccco3)n2)cc1OC	HP1b binding inh inconclusive, JMJD2A Tudor inconclusive, Sfp inh 35µM, G9a inh 7.1µM (no result: L3MBTL1 block)
CC1(C(=O)CSc2ncn[nH]2)CCC(=O)O1 (stereo not drawn)	Sfp inh 56µM, BAZ2B block 89µM, G9a inh 11µM (no result: L3MBTL1 block, HP1b binding inh, JMJD2A Tudor)
CCN(C(=O)CN1CCN(c2ccc(O)cc2)CC1)c1c(N)n(Cc2ccccc2)c(=O)[nH]c1=O	JMJD2A Tudor inconclusive, Sfp inh 14.1µM, G9a inh 8.91µM (no result: BAZ2B block)
Cc1ccc(S(=O)(=O)N2CCN(CC(=O)N/N=C/c3ccccc3OCC(=O)O)CC2)cc1	JMJD2A Tudor 40µM (no result: L3MBTL1 block, G9a inh)
Cc1noc(C)c1C(=O)Nc1cccc(S(=O)(=O)N2CCCCC2)c1	none (no result: Sfp inh)
Cc1ccc(C(=O)c2coc3ccc(O)c(Cl)c23)cc1	none (no result: L3MBTL1 block)
O=c1oc2ccccc2c(N2CCN(c3ccccc3F)CC2)c1CN1CCCC1	none (no result: L3MBTL1 block, Sfp inh)
Cc1ccc(-n2c(=O)[nH]c3cc(C(=O)NCc4ccccc4)ccc3c2=O)cc1	none (no result: L3MBTL1 block, Sfp inh)
O=C(O)Cn1c(CCS(=O)(=O)c2ccc(Br)cc2)nc2ccccc21	L3MBTL1 block inconclusive, G9a inh 45µM
COCCN1C(=O)c2oc3ccc(C)cc3c(=O)c2C12C(=O)N(C)c1ccccc12 (stereo not drawn)	none (no result: L3MBTL1 block, Sfp inh)
COc1cc([N+](=O)[O-])cc(/C=N/NC(=O)c2cc(-c3ccccc3)nc3ccccc23)c1O	JMJD2A Tudor 79µM, BAZ2B block 50µM
CCC(Sc1nc2c(sc3ccccc32)c(=O)n1CCc1ccc(OC)c(OC)c1)C(=O)N(CC)CC (stereo not drawn)	JMJD2A Tudor inconclusive (no result: L3MBTL1 block, Sfp inh)
O=C(Nc1ccc(F)c([N+](=O)[O-])c1)C(=O)c1c(O)[nH]c2ccccc12	Sfp inh 20µM, BAZ2B block inconclusive, G9a inh 28.2µM
Cc1cc2c(s1)c(/C=N/O)c(C(=O)NCc1ccccc1F)n2C	none (no result: L3MBTL1 block, HP1b binding inh, Sfp inh, BAZ2B block, G9a inh)
Cc1cccc(NC(=O)CSc2ncc(-c3ccc(Br)cc3)[nH]2)c1	none (no result: L3MBTL1 block, Sfp inh)
COc1cc(NC(=O)COC(=O)CCc2nc3ccccc3c(=O)[nH]2)cc(OC)c1	none (no result: Sfp inh, BAZ2B block, G9a inh)
Cc1ccc(NC(=S)NNC(=O)c2ccc(N3CCOCC3)c([N+](=O)[O-])c2)cc1Cl	HP1b binding inh inconclusive, JMJD2A Tudor 25.1µM, BAZ2B block inconclusive, G9a inh 22.4µM
NS(=O)(=O)c1ccc(N=C2C(=O)Nc3ccccc32)cc1	none (no result: G9a inh)
